Source: PubChem BioAssay
Pf Dd2 growth – Plasmodium falciparum Dd2 growth inhibition; P. falciparum Dd2 growth, SYBR Green, 72 h; Potency, µM (highest dose often 28.9 µM), without a hit: top-dose activity, negative = inhibition, most hits filed as inhibitors; 120,000 compounds, 4.3% hits; AID 1347417; active = well fitted inhibition curve with a large enough effect;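 note: plate controls were DMSO vehicle for no effect and reference drug for full effect; nearly all actives have a fitted effect of over 65% in size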
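Infected erythrocytes (Dd2, 0.3% parasitemia, 2.5% hematocrit final) are added to compound in RPMI-1640/Albumax II medium, grown 72 h at 37C in low oxygen, then lysed with saponin/Triton-X containing SYBR Green and read by fluorescence.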
* = called active by the depositor; i = inactive; ! = not active in a repeat; [ ] = dose if it differs, or a comment. The sample as a whole holds a higher share of hits than the screen did. Potency is the fitted concentration of half-maximal effect.

SMILES | Pf Dd2 growth
COc1ccccc1C(=O)N1CCc2[nH]nc(C(=O)NCCCc3ccccc3)c2C1 | i
CCN(Cc1ccncc1)C(=O)c1cc(-c2cnn(CC)c2)nc2cc(C)ccc12 | -26%
O=C(NCCc1ccccc1)c1ccc(CSc2nc3ccncc3n2Cc2cccc(F)c2)cc1 | 4.5µM*
COc1ccccc1N1CCN(C(=O)c2cc3c(-c4ccccc4F)nn(C)c3s2)CC1 | 11µM*
CCN(C(=O)Cn1c(C)cc2nc3n(c(=O)c21)CCCCC3)c1cccc(C)c1 | i
COc1cccc(Cn2c(=O)n(CC3CCC(C(=O)NC(C)C)CC3)c(=O)c3sccc32)c1 (stereo not drawn) | -8%
Cc1ccccc1NC(=O)Cn1cc(C(=O)c2ccco2)c2ccccc21 | -5%
CN1CC(=O)N(C2CCCNC2)Cc2c(NCCCN3CCCCC3)ncnc21 (stereo not drawn) | 8%
COc1ccc(-c2noc(CC3CCN(C(=O)c4ccc5c(c4)OCO5)CC3)n2)cc1 | 11µM*
CCC(=O)N1Cc2ccccc2CC2(CCCN2Cc2cccnc2)C1 (stereo not drawn) | 17%
Cc1nc(N2CCC(NC(=O)COc3ccccc3)CC2)cc(C(F)(F)F)n1 | 17%
Cc1ccccc1OCCn1cc(C(=O)c2ccco2)c2ccccc21 | 1.3µM*
COc1ccc(N2CCN(C(=O)CSc3n[nH]c(-c4ccccc4Cl)n3)CC2)cc1 | -5%
CCCCc1cc(C[C@H]2CNCC[C@H]2CC(=O)NCc2ccccc2)no1 | -13%[44.1 µM]
COc1cccc(S(=O)(=O)N2CCC3(CC2)CC(CC(=O)NC2CC2)CCO3)c1 (stereo not drawn) | 21%
CCOc1cc(=O)n2c(c1C(=O)Nc1ccc(F)cc1Cl)CCCC2 | 24%
O=C1[C@H]2CN(Cc3ccc(F)cc3Cl)C[C@H]2C(=O)N1CCN1CCc2ccccc2C1 | 4µM*
O=C(NCc1ccccc1)c1ccc(CSc2nc3cccnc3n2Cc2ccccc2F)cc1 | 3%
COc1ccc(-n2nc(C3CCN(Cc4ccc(C)cc4)CC3)[nH]c2=O)cc1 | 13µM*!
CCc1nc2c(c(-c3ccc(O)cc3)n1)CCN(Cc1cccn1C)CC2 | 8.9µM*
O=C1CC(c2ccccc2)N(Cc2ccncc2)CCCN(C(=O)CN2C(=O)CCC2=O)CCN1 (stereo not drawn) | -19%
O=C(Cn1cccc1-c1nc(-c2ccccc2)no1)NCc1ccc(Cl)cc1 | 0%
COc1cccc(CCC(=O)N2CCN(c3cc(-c4ccccc4)[nH]n3)CC2)c1 | -12%
O=C(Cn1ccnc1)N1CCc2c(n(CCOc3ccccc3)n(-c3ccccc3)c2=O)C1 | 45%
Cc1ccc(CN2C(=O)COC[C@H]2C(=O)Nc2cc(F)cc(F)c2)cc1 | -14%
SMILES | Pf Dd2 growth
Cc1ccc(C(=O)N2CCC(N3C(=O)C4(CCCC4)C3c3ccccc3)CC2)s1 (stereo not drawn) | -38%
COc1cc(C(=O)N2CCC[C@H]2c2nc(-c3ccccc3Cl)no2)cc(OC)c1OC | 7%
CCCC1(CO)CCCN(Cc2nnc(-c3cccnc3)o2)C1 (stereo not drawn) | -4%
Cc1ccc(N2C(=O)c3n[nH]c(C)c3C2c2ccc(C(C)C)cc2)cc1 (stereo not drawn) | i
O=C(C1CC1)N1CCC(Cc2nc(C3CC3)n[nH]2)CC1 | 14%
Cc1ccc(NC(=O)N2CCC(CCNC(=O)c3n[nH]c4ccccc34)CC2)cc1F | 4µM*
CN(C)c1cccc(NC(=O)C2=NO[C@@H]3CN(Cc4ccc(F)cc4)C[C@H]23)c1 | 15%[44.1 µM]
O=C(Cc1ccc(Cl)cc1)NC1CCN(c2cc(C(F)(F)F)ncn2)CC1 | -72%
CCOC(=O)c1cc(-c2ccc(OC)cc2)n(CCC(=O)NCc2ccccc2OC)c1C | 7.9µM*
COCCn1c(=O)n([C@H]2CCCN(C(=O)C3CCCCC3)C2)c2ncccc21 | -12%
N#Cc1ccc(S(=O)(=O)N2CCC3(CC2)CC(CC(=O)N2CCOCC2)CCO3)cc1 (stereo not drawn) | 87%
O=S(=O)(Nc1nc2n(n1)C(c1ccc(F)cc1)C=C(c1ccccc1)N2)c1ccc(Cl)cc1 (stereo not drawn) | -16%
O=C(CCC1CCCC1)NCCc1noc(-c2ccccc2)n1 | i
COc1ccc(C(=O)N2CCCN(S(=O)(=O)c3ccccc3)CCC(=O)NCC2)cc1 | i
Cc1cc(C)c(CNC(=O)c2cc(-c3cccnc3)cc3c2OCCN3C)c(=O)[nH]1 | -13%[44.1 µM]
O=C1CCN(Cc2cccc(F)c2)CCCCCCN1 | -19%
CCn1cc(S(=O)(=O)N2CCCC(c3nnnn3-c3ccccc3)C2)cn1 (stereo not drawn) | 5%
O=C1NCCCCCCN(Cc2ccncc2)[C@@H]2CN(Cc3cccnc3)CC[C@H]12 | -19%
CC(C)NC(=O)CC[C@@H]1CNC(=O)[C@@H]2C[C@H](NCc3ccc(CO)o3)CN12 | 21%[44.1 µM]
Fc1ccc(-c2ccc3ncc(Nc4ccc5c(c4)OCO5)n3n2)cc1 | i
COCCOCC(=O)N1CCC(N2C(=O)C(OCC3CC3)C23CCOCC3)CC1 (stereo not drawn) | 2%
Cc1ccc(-n2ncc(C(=O)NCCN3CCCC3)c2C2CCN(C(=O)OC(C)(C)C)CC2)cc1C | i
COc1ccc(C2N=C(N)Nc3nc4ccccc4n32)c(OC)c1OC (stereo not drawn) | -20%
Cc1ccc(Cc2ccccc2C(=O)N2C[C@@H](C)[C@@](C)(O)C2)cc1 | 2%
O=C(C1CCCC1)N1CC2(Cc3ccccc3NC2=O)C1 | 8%[44.1 µM]
SMILES | Pf Dd2 growth
CCNC(=O)Nc1ccc(OCC(=O)N2CCN(CC(C)C)CC2)nc1 | 25%
COc1cc2[nH]c(=O)n(Cc3ccc(C(=O)N4CCN(c5ccc(Cl)cc5)CC4)cc3)c(=O)c2cc1OC | -4%
CCN1CCCC2(Cc3ccccc3CN(C(=O)c3ccccc3)C2)C1 (stereo not drawn) | 10µM*
CC#CCn1cc2c3c(cccc31)[C@H](CC(C)C)N[C@H](C(=O)OC)C2 | i
O=C1NC2(CCOCC2)C(=O)N1CC(=O)N1CCCc2ccccc21 | -6%
COc1ccc(C(=O)c2cn(Cc3cccc(C)c3)c3cc4c(cc3c2=O)OCO4)cc1 | -7%
CN1C[C@@H](NC(=O)Nc2ccc(F)cc2)C[C@H]1c1nc(-c2ccccn2)no1 | -14%[44.1 µM]
O=C(c1cc2ccc3cccnc3c2[nH]1)N1CCN(c2cccc(Cl)c2)CC1 | i
CN1CCN(c2ccc3ncc(Nc4ccccc4F)n3n2)CC1 | -1%[44.1 µM]
COc1ccc(OC)c(-c2cc(-c3ccccc3)nc3c(C)noc23)c1 | i
O=C(NCCc1cnc[nH]1)c1ccc2nc(-c3ccc(F)cc3)cn2c1 | 10µM*
O=C(NC[C@H]1O[C@@H](CO)[C@@H](O)[C@H]1N1CCN(c2ccc(F)cc2)CC1)c1ccco1 | 8%
Cc1ccccc1OCC(=O)Nc1ccc2nc(SCC(=O)N(C)c3ccccc3)sc2c1 | -28%
CCOc1ccc(NC(=O)N2CC(C(=O)N(C)C)C3(CCOCC3)C2)cc1 (stereo not drawn) | -17%
O=c1c(S(=O)(=O)c2cccc(Cl)c2)cn(Cc2ccccc2)c2cc(N3CCCCC3)c(F)cc12 | i
CC(C)(c1nc(-c2cccnn2)no1)n1cccc1 | -3%
COc1ccccc1-c1nc(C(=O)NCc2ccc3c(c2)OCO3)n2ccncc12 | 13µM*
COc1c(C)cccc1C(=O)NCC1CCN(c2cnn(C)c(=O)c2)C1 (stereo not drawn) | -11%
COc1cc(-c2nc(-c3cccc(Cl)c3)c(-c3ccccc3)[nH]2)cc(OC)c1OC | 10µM*
CCCCNCc1ccc(OCC(O)CN2CCSCC2)c(OC)c1 (stereo not drawn) | -29%
CC1CCC2(CC1)NC(=O)N(CC(=O)NCc1cccc(Br)c1)C2=O (stereo not drawn) | i
